{"source": "PubChem BioAssay (EPA / NIEHS)", "note": "Activity calls are given as the source filed them. How the source made its calls: active means hit-call score of the fitted dose curve at least 0.9, where 1 is the maximum; inactive means score below 0.9."}
{"target": "Hepatocyte nuclear factor 3-beta (Homo sapiens) (UniProt Q9Y261)", "sequence (Q9Y261 whole entry, looked up)": "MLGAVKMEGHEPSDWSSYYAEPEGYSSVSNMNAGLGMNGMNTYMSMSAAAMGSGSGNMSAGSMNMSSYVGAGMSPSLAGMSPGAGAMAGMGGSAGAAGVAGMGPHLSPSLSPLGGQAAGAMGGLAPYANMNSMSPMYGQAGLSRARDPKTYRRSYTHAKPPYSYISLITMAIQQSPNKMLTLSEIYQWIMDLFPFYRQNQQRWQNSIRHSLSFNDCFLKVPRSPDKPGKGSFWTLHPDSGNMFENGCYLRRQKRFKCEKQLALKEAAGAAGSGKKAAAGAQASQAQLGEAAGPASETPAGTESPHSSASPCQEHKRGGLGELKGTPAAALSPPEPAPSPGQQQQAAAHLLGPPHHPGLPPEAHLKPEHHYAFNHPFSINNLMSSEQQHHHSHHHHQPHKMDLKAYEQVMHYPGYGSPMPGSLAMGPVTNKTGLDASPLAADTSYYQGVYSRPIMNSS", "assay": "ATG_FoxA2_CIS: Attagene CIS-FACTORIAL HepG2 Assay for human Forkhead box A2 (FOXA2) (AID 2282942)", "conditions": "HepG2 cis-reporter transcription factor activity, 24 h; actives raise or lower the signal", "description": "ATG_CIS is a cell-based, multiplexed-readout assay that uses HepG2, a human liver cell line, with measurements taken at 24 hours after chemical dosing in a 24-well plate.ATG_FoxA2_CIS is one of 52 assay component(s) measured or calculated from the ATG_CIS assay. It is designed to make measurements of mRNA induction, a form of inducible reporter, as detected with fluorescence intensity signals by Reverse transcription polymerase chain reaction (RT-PCR) and Capillary electrophoresis technology.Data from the assay component ATG_FoxA2_CIS was analyzed into 1 assay endpoint. This assay endpoint, ATG_FoxA2_CIS, was analyzed with bidirectional fitting relative to DMSO as the negative control and baseline of activity. Using a type of inducible reporter, measures of mRNA for gain or loss-of-signal activity can be used to understand the reporter gene at the transcription factor-level as they relate to the gene FOXA2. Furthermore, this assay endpoint can be referred to as a primary readout, because this assay has produced multiple assay endpoints where this one serves a reporter gene function. To generalize the intended target to other relatable targets, this assay endpoint is annotated to the dna binding intended target family, where the subfamily is forkhead box protein.\nHuman liver HepG2 cells are transiently transfected with multiple reporter transcription units (MRTUs) in 6-well plates using FuGene 6 reagent (Roche; 3 ml FuGene/1 mg DNA). The MRTU constructs are regulated by a cis-regulating element (promoter). […] A major difference between the CIS and TRANS system is that in CIS activities of endogenous TFs are measured, whereas the TRANS assay evaluates changes in activities of exogenous, chimeric NR-Gal4 proteins. […] At the end of 24 hour incubation, total RNA was isolated using TriZol reagent (Invitrogen). The isolated RNA is then reverse-transcribed using oligo(dT) primer and Mo-MLV reverse transcriptase (Invitrogen) with DNAse I (Ambion) treatment for 30 min. The one-tenth of the produced cDNA was amplified by PCR using Taq DNA polymerase (Invitrogen) and two reporter sequence-specific primers. The PCR products were fluorescently labeled by primer extension with 6-arboxyfluorescein (6-FAM) 5'-labeled reporter sequence-specific primer (2 min at 95 C, 20 s at 68 C and 10 min at 72 C) and these products were digested with 5U of HpaI (New England Biolabs) for 2h at 37 C. The fragments were purified using Qiaquick PCR columns (Qiagen), analyzed on an ABI 3130xL genetic analyzer (Applied Biosystems) with peak positions identified by using a set of X-rhodamine (ROX)-labeled MapMarker1000 molecular weight standards (BioVentures). The raw capillary electrophoresis data was processed using Attagraph software (Attagene)."}
{"smiles": "CCC(C)(CCC(C)C)C(=O)O", "note": "(stereo not given)", "outcome": "inactive"}
{"smiles": "CCO[Si](CCCN)(OCC)OCC", "outcome": "inactive"}
{"smiles": "CCO[Si](OCC)(OCC)c1ccccc1", "outcome": "inactive"}
{"smiles": "O=C(O)c1nc(Cl)c(Cl)c(Cl)c1Cl", "outcome": "inactive"}
{"smiles": "O=C(c1ccccc1)c1ccccc1O", "outcome": "inactive"}
{"smiles": "CC(C)(Oc1ccc(Cl)cc1)C(=O)O", "outcome": "inactive"}
{"smiles": "CC(=O)c1nccs1", "outcome": "inactive"}
{"smiles": "C/C=C(\\C)C(=O)OCC/C=C\\CC", "outcome": "inactive"}
{"smiles": "NCc1ccccc1", "outcome": "inactive"}
{"smiles": "CCCCCCCCCCCCCC", "outcome": "inactive"}
{"smiles": "OCCc1ccccn1", "outcome": "inactive"}
{"smiles": "CC/C=C\\CC1=C(C)CCC1=O", "outcome": "inactive"}
{"smiles": "CC(C)CC(=O)CC(C)C", "outcome": "inactive"}
{"smiles": "CCCCCCC1CCC(=O)O1", "note": "(stereo not given)", "outcome": "inactive"}
{"smiles": "CO[Si](CCCNCCN)(OC)OC", "outcome": "inactive"}
{"smiles": "CN(C)c1ccc(C(c2ccccc2)c2ccc(N(C)C)cc2)cc1", "outcome": "inactive"}
{"smiles": "CC(=O)OC(C)(C)Cc1ccccc1", "outcome": "inactive"}
{"smiles": "O=C(O)c1cc(Cl)cc(Cl)c1O", "outcome": "inactive"}
{"smiles": "CCCCC(CC)COC(=O)CS", "note": "(stereo not given)", "outcome": "inactive"}
{"smiles": "O=C(O)/C=C/C(=O)O", "outcome": "inactive"}
{"smiles": "Cc1ccnc(N)c1", "outcome": "inactive"}
{"smiles": "CCCOCCC", "outcome": "inactive"}
{"smiles": "c1ccc(CNc2ncnc3nc[nH]c23)cc1", "outcome": "inactive"}
{"smiles": "C[C@H]1C[C@H]2[C@@H]3CCC4=CC(=O)C=C[C@]4(C)[C@@]3(F)[C@@H](O)C[C@]2(C)[C@@]1(O)C(=O)CO", "outcome": "inactive"}
{"smiles": "OCCOCCOCCOCCOCCO", "outcome": "inactive"}
{"smiles": "CC1=CCCC(C)(C)C12CCC(C)O2", "note": "(stereo not given)", "outcome": "inactive"}
{"smiles": "CC=CC(=O)O", "outcome": "inactive"}
{"smiles": "O=C(OCc1ccccc1)c1ccccc1", "outcome": "inactive"}
{"smiles": "CCc1cc(C(N)=S)ccn1", "outcome": "inactive"}
{"smiles": "C[Si](C)(C)O[Si](C)(C)O[Si](C)(C)C", "outcome": "inactive"}
{"smiles": "CCCCCC[C@@H](O)C/C=C\\CCCCCCCC(=O)O", "AC50": "172 µM (active)"}
{"smiles": "C=C(C)C(=O)OCC1CCCO1", "note": "(stereo not given)", "outcome": "inactive"}
{"smiles": "O=[N+]([O-])c1ccc2nc[nH]c2c1", "outcome": "inactive"}
{"smiles": "[O-][n+]1ccc(Cl)cc1", "outcome": "inactive"}
{"smiles": "O=C(O)/C=C\\C(=O)O", "outcome": "inactive"}
{"smiles": "CCOc1ccc2c(c1)C(C)CC(C)(C)N2", "note": "(stereo not given)", "outcome": "inactive"}
{"smiles": "Oc1ccc(Cl)cc1C1CCCC1", "outcome": "inactive"}
{"smiles": "O=C(CC(C(=O)OC1CCCCC1)S(=O)(=O)O)OC1CCCCC1", "note": "(stereo not given)", "outcome": "inactive"}
{"smiles": "COc1cccc(OC)c1C(=O)O", "outcome": "inactive"}
{"smiles": "CC1(C)S[C@@H]2[C@H](NC(=O)[C@H](N)c3ccccc3)C(=O)N2[C@H]1C(=O)O", "outcome": "inactive"}
